Screening results from PubChem.
NTMT1 inh = blocks human N-terminal methyltransferase 1 activity; Q9BV86; NTMT1 MTase-Glo SAH luminescence, purified enzyme; Potency, µM (highest dose often 114 µM), hits mostly inhibitors; hit rate 2.5% among 59,000; AID 1645870; further: nearly all actives have a fitted effect of over 65% in size
Target sequence (Q9BV86 whole entry, looked up): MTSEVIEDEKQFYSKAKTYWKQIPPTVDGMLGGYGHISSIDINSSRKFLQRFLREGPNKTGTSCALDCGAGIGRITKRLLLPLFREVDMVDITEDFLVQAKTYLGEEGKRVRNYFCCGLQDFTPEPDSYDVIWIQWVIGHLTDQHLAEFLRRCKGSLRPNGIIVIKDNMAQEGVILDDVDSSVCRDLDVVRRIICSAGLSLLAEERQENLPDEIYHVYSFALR
FH mod = Identification of activators of human fumarate hydratase by quantitative high-throughput screening; Fumarate hydratase, mitochondrial (Homo sapiens), P07954; FH coupled MDH/diaphorase resazurin fluorescence, 15 min; Potency, µM (doses to about 79.9 µM), actives largely listed as inhibitors; hit rate 0.22% among 54,000; AID 1347055, 2019; further: the screen sought activators but most active calls are inhibition curves; nearly all actives have a fitted effect of over 45% in size
p53null 39C kill = kills p53 null cells at the nonpermissive temperature | H1299 p53-null (neo) cells, 39C, ATPlite viability, 24 h | Potency, µM (series often up to 46.1 µM), most hits filed as cytotoxic | hit rate 0.97% among 55,000 | AID 904; further: nearly all actives have a fitted effect of over 50% in size
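Following overnight plating at 37C (600 cells/well), H1299-neo or H1299-p53A138V cells are dosed up to 46 uM. Incubation lasts 24 hr at 39C before ATP detection.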
DRV1 agonist = activates human resolvin D1 receptor GPR32; CHO-K1 GPR32 beta-arrestin PathHunter luminescence, 90 min; zero percent set by DMSO-only wells; activation, % at 76.9 µM; hit rate 2.5% among 48,000; AID 1346428;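 active means activation of at least 60% and not above a set upper limit, about 1 call in 100 departs from these limits; inconclusive means activation of 40% to 60%, or above that upper limit; inactive means activation under 40%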
Target sequence (O75388 whole entry, looked up): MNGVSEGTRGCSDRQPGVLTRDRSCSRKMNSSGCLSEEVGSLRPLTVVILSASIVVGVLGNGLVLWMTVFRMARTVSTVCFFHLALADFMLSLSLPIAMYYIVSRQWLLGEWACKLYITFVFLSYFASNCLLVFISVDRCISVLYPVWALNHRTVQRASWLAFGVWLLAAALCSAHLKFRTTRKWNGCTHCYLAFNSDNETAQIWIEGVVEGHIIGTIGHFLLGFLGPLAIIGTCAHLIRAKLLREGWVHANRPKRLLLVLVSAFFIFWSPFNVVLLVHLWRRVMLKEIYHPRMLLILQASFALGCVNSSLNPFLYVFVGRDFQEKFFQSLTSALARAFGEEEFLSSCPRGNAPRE
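PathHunter beta-arrestin recruitment in CHO-K1 cells stably expressing ProLink-tagged GPR32. Cells were exposed to compound for 90 min at 37 C, then chemiluminescence was read after 1 h detection at ambient temperature; DMSO served as basal control.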
p53null 32C kill = kills p53 null cells at the permissive temperature. H1299-neo p53 null cells, ATP luminescence, 24 h, 32C. Potency, µM (doses to about 46.1 µM), usual class: cytotoxic. hit rate 0.62% among 55,000. AID 903; further: nearly all actives have a fitted effect of over 55% in size
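Luminescent ATP readout gave cell viability of p53-null H1299-neo cells after a 24 h compound exposure at the permissive 32C. Titrations ran up to 46 uM, and AC50s were fitted with the standard Hill equation.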
GALC G270D act = raises human GALC G270D mutant activity in cells; 145M-Twi-hGALC-G270D cells (Twitcher mouse brain line with human GALC G270D), HMU-beta-Gal fluorescence, 48 h; Potency, µM (top dose mostly 57.5 µM), usual class: activators; hit rate 0.1% among 45,000; further: nearly all actives have a fitted effect of over 65% in size
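Mutant human GALC (G270D), stably expressed in a Twitcher mouse brain cell line lacking endogenous GALC, is measured in live-treated cells via 6-hexadecanoylamino-4-methylumbelliferyl-β-galactoside hydrolysis (0.1 mM final, pH 5.2) with fluorescent detection.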
Hits are given with their value; i = inactive; ? = inconclusive; nt = no result shown; ! = a repeat was not active; [ ] = dose if it differs, or a comment. Rows were chosen to be rich in hits. Some 3.9% of all compounds tested hit in one or more screens of this group. Unless noted, the call rests on the fitted dose curve; in most records, active means well fitted curve in the direction sought with a large enough effect; inconclusive means small, poorly fitted or top-dose-only effect, or another doubt; inactive means no such curve, though single readings can be large; an effect the other way counts as inactive or inconclusive.

SMILES | NTMT1 inh | FH mod | p53null 39C kill | DRV1 agonist | p53null 32C kill | GALC G270D act
Cc1ccc(NC(=O)c2nc(S(=O)(=O)Cc3ccc(F)cc3)ncc2Cl)cc1C | i | i | ? | i | 20µM | i
CCc1nc(SC)ncc1C(=O)N1CCN(c2cc(Cl)ccc2C)CC1 | ? | i | i | i | i | i
Cc1ccsc1CNc1ncnc2ccc(-c3c(C)noc3C)cc12 | i | nt | nt | nt | nt | nt
CCOc1ccc(-c2oc3cc(Cl)ccc3c(=O)c2O)cc1OC | i | i | 16µM | i | ? | i
CCc1ccc(NC(=O)C2CCCN(S(=O)(=O)c3cccc4nonc34)C2)cc1 (stereo not drawn) | i | i | i | 89.0 | i | i
Cc1ccc(CNC(=O)CSc2n[nH]c(-c3ccc(F)cc3)n2)cc1 | i | i | i | i | i | i
COc1cc2ncnc(Nc3ccc(F)c(Cl)c3)c2cc1OCCCN1CCOCC1 | 12.6µM! | i | nt | 77.3 | nt | i
N#Cc1ccc(-c2ccc(CNc3ccc(N4CCOCC4)cc3)cn2)cc1 | i | nt | nt | nt | nt | nt
CN(C(=O)CNC(=O)/C=C/c1cccc(Cl)c1)C1CCS(=O)(=O)CC1 | i | nt | nt | nt | nt | nt
CC(C)c1ccc(Nc2ncnc3c2nc2n3CCCC2)cc1 | 79µM | i | ? | i | i | i
COc1cccc(NS(=O)(=O)c2ccc(C)cc2)c1C(=O)Nc1nc(-c2ccccc2)cs1 | i | nt | nt | nt | nt | nt
CC(=O)N1c2ccccc2CC1C(=O)N1CCN(c2cccc(C)c2C)CC1 (stereo not drawn) | i | i | i | 116 | i | i
Cc1ccccc1-c1nc(CS(=O)(=O)CC(=O)NCC(C)c2ccccc2)c(C)o1 (stereo not drawn) | i | i | i | 70 | i | i
Cc1cccn2c(Nc3ccccc3)c(-c3ccc(N4CCOCC4)cc3)nc12 | i | i | i | i | i | i
Cc1ccc(S(=O)(=O)c2cnc(SCC(=O)Nc3ccc4c(c3)OCCO4)[nH]c2=O)cc1Cl | ? | i | ? | i | i | i
Nc1ncnc2ccccc12 | i | i | nt | nt | nt | nt
COc1cc2ncnc(Nc3ccc(F)c(Cl)c3)c2cc1NC(=O)C=CCN1CCCCC1 | i | i | nt | nt | nt | nt
Cc1ccc(NC(=O)CSc2nc3ccc(NC(=O)COc4ccc(C)cc4)cc3s2)cc1 | i | i | ? | i | i | i
Cc1cccc2sc(NC(=O)[C@@H]3CCCN3C(=O)c3cccs3)nc12 | nt | nt | i[1.84 µM] | nt | nt | nt
Cc1ccc2nc(-c3ccc(NC(=O)C(F)(F)F)cc3)sc2c1 | i | i | 1.26µM | i | 2µM | 14.1µM
Cc1ccc(C(=O)c2oc3ccccc3c2NC(=O)c2nc(S(C)(=O)=O)ncc2Cl)cc1F | i | i | i | 75 | i | i
Cc1cccc2sc(N(CCN(C)C)C(=O)c3ccc4c(c3)OCCO4)nc12 | ? | i | i | i | i | i
Cc1ccc(S(=O)(=O)NCCc2csc3nc(-c4ccccc4C)nn23)cc1 | i | i | i | 79.7 | i | i
COC(=O)C1(O)C(OC(C)=O)CCC2C3(CC(c4ccoc4)OC3=O)C(C)=CCC21C(=O)OC (stereo not drawn) | i | i | nt | nt | nt | nt
N#Cc1ccc(-c2cccs2)nc1SCC(=O)Nc1cccc(C(F)(F)F)c1 | i | i | ? | 82 | i | i
SMILES | NTMT1 inh | FH mod | p53null 39C kill | DRV1 agonist | p53null 32C kill | GALC G270D act
CCC(C)/C=C(C)/C=C/C1=CC2=C(Cl)C(=O)C(C)(OC(C)=O)C(=O)C2=CN1C(CCCN=C(N)N)C(=O)O (stereo not drawn) | i | i | nt | nt | nt | nt
O=C(Nc1ccc(-n2nc(C(F)(F)F)cc2C(F)(F)F)cc1)c1ccncc1F | i | i | nt | nt | nt | nt
O=S(=O)(c1ccccc1)c1nc(-c2ccc(F)cc2)oc1NCc1ccccc1 | i | i | i | i | i | i
CCCCN(CC)CCCNC(=O)C1CCN(c2nc3ccc(CC)cc3s2)CC1 | i | i | 13µM | i | ? | i
COc1ccc(S(=O)(=O)N(CCc2ccccc2)CC(=O)Nc2cc(Cl)ccc2C)cc1 | 3.98µM | i | i | i | i | i
COc1ccc(C(=O)N(CCC(C)C)Cc2nc(C)c(C)n2Cc2ccccc2C)c(OC)c1 | i | i | nt | nt | nt | nt
CCC(C)S(=O)(=O)c1oc(-c2cccs2)nc1S(=O)(=O)c1ccccc1 (stereo not drawn) | i | i | ? | i | 25.1µM | i
CCOc1ccc(CCNC(=O)CN(C)C)cc1OCC | i | nt | nt | nt | nt | nt
CC(=O)OCC1=CCC2C(C)(C)CCCC2(C)C12CCC(C)(CC(=O)O)O2 (stereo not drawn) | i | i | nt | nt | nt | nt
C/C(=C\c1ccsc1)C1Nc2cccc3cccc(c23)N1 | i | nt | nt | nt | nt | nt
Cc1cc(-c2nc3ncccc3o2)ccc1N | nt | nt | ? | nt | 11µM | nt
O=C(Nc1ccc(Cl)c(Cl)c1)Nc1nnc(-c2cccnc2)s1 | 22µM | nt | nt | nt | nt | nt
CC(C)(C)C(=O)Nc1ccc(Cl)c(-c2nc3ccccc3[nH]2)c1 | i | i | i | 87.8 | i | i
Cc1[nH]c(C=C2C(=O)Nc3ccc(S(=O)(=O)Cc4c(Cl)cccc4Cl)cc32)c(C)c1C(=O)N1CCC[C@H]1CN1CCCC1 | 6.8µM | i | nt | nt | nt | nt
Cc1noc(C)c1-c1ccc2ncnc(NCc3ccccc3C(F)(F)F)c2c1 | i | nt | nt | nt | nt | nt
COc1cc2c(NC3CCN(C4CCCCC4)CC3)nc(N3CCCN(C(C)C)CC3)nc2cc1OCCCN1CCCCC1 | 20µM | nt | nt | nt | nt | nt
COc1cccc(CNC(=O)Cn2nc(-c3ccc(Cl)cc3)ccc2=O)c1 | i | i | i | 76 | i | i
COc1ccccc1CNC(=O)Cn1c(-c2cccs2)cc2cc(F)ccc21 | i | i | i | 103 | i | i
O=C(CN1CCN(Cc2ccccc2F)C1=O)NCc1ccccc1 | i | i | i | i | i | i
CC(=O)Nc1ccc(S(=O)(=O)NCc2cccn2Cc2cccc(C)c2)cc1 | i | i | i | 88 | i | i
O=C(CSc1cn(CCNC(=O)c2c(F)cccc2F)c2ccccc12)Nc1ccccc1F | i | i | nt | 66 | nt | i
Cc1c(P(=O)(c2ccccc2)c2ccccc2)c2ccccc2n1C | 79µM | nt | nt | nt | nt | nt
C/C=C(\C)C(=O)OC[C@H]1O[C@@H](O[C@H]2[C@@H](O[C@H]3O[C@H](CO)[C@@H](O)[C@H](O)[C@H]3O[C@@H]3O[C@H](CO)[C@@H](O)[C@H](O)[C@H]3O)O[C@H](COC(=O)/C(C)=C/C)[C@@H](O)[C@@H]2O)[C@H](O)[C@@H](O)[C@@H]1O | i[12.6 µM] | i | nt | nt | nt | nt
CC(NCCCc1cccc(C(F)(F)F)c1)c1cccc2ccccc12 (stereo not drawn) | i | i | nt | nt | nt | nt
O=C1NC(=O)C(=Cc2ccc(-c3ccc(F)cc3)o2)S1 | 21.5µM | i | nt | nt | nt | nt
